Results filed as inconclusive are left out. Activity calls are given as the source filed them. Unless noted, calls follow the shape of the full dose curve.
Experiments:
[1] = Nuclear factor erythroid 2-related factor 2/antioxidant responsive element (Nrf2/ARE) small molecule agonists: qHTS cell viability counter screen in human keratinocytes (AID 1919968; active = well fitted curve in the direction sought with a large enough effect in the repeat runs; an effect the other way counts as inactive or inconclusive; also: nearly all actives have a fitted effect of over 55% in size)
Summary of the method: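 Seed 1,500 KeratinoSens cells per well, then incubate 5 h at 37 C/5% CO2. Add compounds in DMSO and incubate 23 h. Add CellTiter-Fluor, wait 1 h and read fluorescence.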

[2] = Nuclear factor erythroid 2-related factor 2/antioxidant responsive element (Nrf2/ARE) small molecule agonists: luciferase reporter gene qHTS assay in human keratinocytes (AID 1919969); also: nearly all actives have a fitted effect of over 35% in size; also: potency is read from the fitted curve at half-maximal effect
[3] = target: Gonadotropin-releasing hormone receptor (Homo sapiens) (UniProt P30968); assay: Human gonadotropin-releasing hormone receptor (GnRHR) small molecule agonists, calcium flux assay in GnRHR-HEK293 cells (AID 1920063); also: nearly all actives have a fitted effect of over 35% in size
Gonadotropin-releasing hormone receptor (Homo sapiens), sequence (P30968 whole entry, looked up): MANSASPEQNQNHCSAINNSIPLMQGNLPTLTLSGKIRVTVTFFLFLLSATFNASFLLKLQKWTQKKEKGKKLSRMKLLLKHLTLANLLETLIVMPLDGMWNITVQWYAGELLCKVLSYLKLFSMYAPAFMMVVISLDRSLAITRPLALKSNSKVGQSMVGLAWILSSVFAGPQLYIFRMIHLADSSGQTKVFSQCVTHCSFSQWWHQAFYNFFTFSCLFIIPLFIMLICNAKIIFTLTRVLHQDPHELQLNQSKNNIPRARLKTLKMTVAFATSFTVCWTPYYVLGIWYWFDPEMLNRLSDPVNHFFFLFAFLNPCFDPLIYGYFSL
Summary of the method: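 Cells: HEK293 stably expressing human GnRHR. Steps: overnight (18 h) culture, 1 h calcium dye loading at 37 C, compound addition, kinetic fluorescence read at 480/540 nm. Each compound tested at 15 concentrations in triplicate.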

[4] = target: KiSS-1 receptor (Homo sapiens) (UniProt Q969F8); assay: Human kisspeptin (KISS1R) small molecule agonists, calcium flux assay in KISS1R-HEK293 cells (AID 1920064; active = well fitted curve in the direction sought with a large enough effect in the repeat runs; an effect the other way counts as inactive or inconclusive)
KiSS-1 receptor (Homo sapiens), sequence (Q969F8 whole entry, looked up): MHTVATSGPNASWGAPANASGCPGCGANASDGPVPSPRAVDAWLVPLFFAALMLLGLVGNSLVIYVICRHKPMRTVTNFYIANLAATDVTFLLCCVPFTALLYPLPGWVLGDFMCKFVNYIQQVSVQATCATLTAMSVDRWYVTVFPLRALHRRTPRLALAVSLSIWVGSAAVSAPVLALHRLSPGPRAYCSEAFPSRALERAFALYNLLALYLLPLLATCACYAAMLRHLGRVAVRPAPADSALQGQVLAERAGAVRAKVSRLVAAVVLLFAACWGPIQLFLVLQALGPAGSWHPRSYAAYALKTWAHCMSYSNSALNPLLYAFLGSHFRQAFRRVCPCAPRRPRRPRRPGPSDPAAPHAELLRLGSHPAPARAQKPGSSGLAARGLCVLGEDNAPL
Summary of the method: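 Cells plated and incubated 18 h; dye added, 1 h at 37 C; compounds in DMSO pinned in; signal read at 480/540 nm every second for 3 min. Each compound tested at 15 concentrations in triplicate.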

[5] = G protein-coupled receptor (GPCR) small molecule agonists, calcium flux assay: HEK293 wild type cell line counter screen (AID 1920065)
Summary of the method: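 Counter-screen of the Tox21 10K library for non-specific calcium release: dye-loaded cells received compounds in DMSO and were monitored by kinetic fluorescence (480/540 nm, 3 min). Fifteen concentrations, run in triplicate.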

[6] = p53 small molecule agonists, cell-based qHTS assay with human liver microsomes (AID 1963577);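 also: p53 response element beta-lactamase reporter cells with liver microsomes plus NADPH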
Summary of the method: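 In this qHTS, p53 response-element beta-lactamase cells receive test compound together with a microsome/NADPH activating system (0.5 mg/mL final each) and are incubated 16 h at 37 C before LiveBLAzer fluorescence detection.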

[7] = p53 small molecule agonists, cell-based qHTS assay with rat liver microsomes (AID 1963578)
Summary of the method: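 Agonist mode in p53RE-bla reporter cells, with compounds co-incubated 16 h at 37 C alongside 0.5 mg/mL rat liver microsomes and 0.5 mg/mL NADPH (final), followed by a 2 h LiveBLAzer detection step.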

[8] = p53 small molecule agonists, cell-based qHTS assay with human liver microsomes: qHTS cell viability counter screen (AID 1963579); also: nearly all actives have a fitted effect of over 45% in size; also: potency is read from the fitted curve at half-maximal effect
Summary of the method: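 Metabolically activated exposure: compounds, human liver microsomes and NADPH (0.5 mg/mL final apiece) were added to p53RE-bla cells seeded 5 h earlier, left 16 h at 37 C, and then assessed for viability by CellTiter-Glo luminescence.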

[9] = p53 small molecule agonists, cell-based qHTS assay with rat liver microsomes: qHTS cell viability counter screen (AID 1963580); also: nearly all actives have a fitted effect of over 45% in size
Summary of the method: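 Viability is assessed in parallel with the p53 reporter read: HCT-116 p53RE-bla cells receive compounds plus rat microsomes and NADPH (0.5 mg/mL final apiece), incubate 16 h at 37 C, and then CellTiter-Glo luminescence is recorded.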

[10] = p53 small molecule agonists, cell-based qHTS assay: qHTS cell viability counter screen (AID 1963581); also: nearly all actives have a fitted effect of over 45% in size
Summary of the method: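 Cells: HCT-116 with p53 response element-driven beta-lactamase. Treatment: 16 h, 37 C, compounds in DMSO. Read: CellTiter-Glo luminescence after 30 min RT.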

[11] = p53 small molecule agonists, cell-based qHTS assay (AID 1963582; active = well fitted activation curve with a large enough effect in the signal ratio in the repeat runs, not every such curve was filed as active; the % refers to the signal ratio)
Summary of the method: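 Quantitative HTS in p53RE-bla cells: after a 5 h settling period, compounds delivered in DMSO were left on cells for 16 h at 37 C, and reporter induction was measured as fluorescence following 2 h substrate loading.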

[12] = target: 5-hydroxytryptamine receptor 2A (Homo sapiens) (UniProt P28223); assay: 5-hydroxytryptamine receptor 2A (HTR2A) small molecule antagonists, cell-based qHTS assay (AID 1963586); also: nearly all actives have a fitted effect of over 45% in size; also: potency is read from the fitted curve at half-maximal effect
5-hydroxytryptamine receptor 2A (Homo sapiens), sequence (P28223 whole entry, looked up): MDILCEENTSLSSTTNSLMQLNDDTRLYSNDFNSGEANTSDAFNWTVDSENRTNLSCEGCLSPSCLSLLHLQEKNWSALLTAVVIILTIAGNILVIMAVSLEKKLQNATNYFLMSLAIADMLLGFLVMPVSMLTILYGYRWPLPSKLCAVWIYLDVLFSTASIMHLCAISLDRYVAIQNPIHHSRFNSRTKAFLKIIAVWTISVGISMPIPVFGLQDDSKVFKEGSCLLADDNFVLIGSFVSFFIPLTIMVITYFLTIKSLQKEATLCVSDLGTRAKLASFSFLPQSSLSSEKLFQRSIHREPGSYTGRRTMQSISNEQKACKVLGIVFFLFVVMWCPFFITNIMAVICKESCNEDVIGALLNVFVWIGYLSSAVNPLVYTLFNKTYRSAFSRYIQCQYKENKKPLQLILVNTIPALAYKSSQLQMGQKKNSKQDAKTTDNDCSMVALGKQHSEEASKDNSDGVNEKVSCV
Summary of the method: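 Antagonist-mode intracellular calcium assay: DOI (4 nM) added after 5 min compound pre-incubation at room temperature to dye-loaded HTR2A-CHO cells. Fluorescence followed for 3 min, sampled every second.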

[13] = target: Muscarinic acetylcholine receptor M1 (Homo sapiens) (UniProt P11229); assay: Cholinergic receptor muscarinic 1 (CHRM1) small molecule antagonists, cell-based qHTS assay (AID 1963588); also: nearly all actives have a fitted effect of over 40% in size
Muscarinic acetylcholine receptor M1 (Homo sapiens), sequence (P11229 whole entry, looked up): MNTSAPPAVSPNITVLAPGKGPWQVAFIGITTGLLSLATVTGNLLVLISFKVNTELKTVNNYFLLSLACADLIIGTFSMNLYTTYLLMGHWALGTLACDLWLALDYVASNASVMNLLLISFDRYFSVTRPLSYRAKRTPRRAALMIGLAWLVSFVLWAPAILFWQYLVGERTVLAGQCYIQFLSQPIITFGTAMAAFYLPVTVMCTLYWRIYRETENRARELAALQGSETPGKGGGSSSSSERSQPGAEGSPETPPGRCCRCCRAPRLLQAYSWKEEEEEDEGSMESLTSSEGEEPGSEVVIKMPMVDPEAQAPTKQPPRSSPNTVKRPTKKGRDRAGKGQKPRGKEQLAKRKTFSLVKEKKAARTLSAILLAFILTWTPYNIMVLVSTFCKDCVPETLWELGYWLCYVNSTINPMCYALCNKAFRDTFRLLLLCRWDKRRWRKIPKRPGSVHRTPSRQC
Summary of the method: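 CHRM1-CHO calcium-flux assay, antagonist mode. Cells were seeded 18 h, dye-loaded 1 h at 37 C and given compound for 5 min at RT, then acetylcholine was added at 50nM. FDSS fluorescence was read 3 min; 15 concentrations, three runs.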

[14] = target: Muscarinic acetylcholine receptor M1 (Homo sapiens) (UniProt P11229); assay: Cholinergic receptor muscarinic 1 (CHRM1) small molecule agonists, cell-based qHTS assay (AID 1963589); also: nearly all actives have a fitted effect of over 35% in size
Summary of the method: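 Agonist-mode qHTS in CHO cells stably carrying human muscarinic M1. Intracellular calcium is tracked by fluorescence every second after compound transfer; each compound runs at 15 concentrations in three independent runs.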

[15] = cAMP Responsive Elements (CRE) small molecule agonists, cell-based qHTS assay (AID 1963590)
Summary of the method: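 Agonist mode qHTS in CRE-bla HEK 293T cells: compounds dosed from DMSO for 3 h at 37 C/5% CO2, followed by LiveBLAzer B/G FRET substrate for 2 h at room temperature.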

[16] = cAMP Responsive Elements (CRE) small molecule antagonists, cell-based qHTS assay (AID 1963591; active = well fitted inhibition curve with a large enough effect in the signal ratio in the repeat runs, not every such curve was filed as active; the % refers to the signal ratio)
Summary of the method: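 Antagonist mode: test compounds are co-incubated with the adenylyl cyclase activator NKH477 (0.25 uM final) on CRE-bla HEK293T cells for 3 h at 37 °C, followed by LiveBLAzer substrate loading.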

[17] = target: Beta-2 adrenergic receptor (Homo sapiens) (UniProt P07550); assay: Adrenergic beta2 receptor (ADRB2) small molecule antagonists, cell-based qHTS assay (AID 1963592); also: series mostly up to about 92 µM; nearly all actives have a fitted effect of over 50% in size
Beta-2 adrenergic receptor (Homo sapiens), sequence (P07550 whole entry, looked up): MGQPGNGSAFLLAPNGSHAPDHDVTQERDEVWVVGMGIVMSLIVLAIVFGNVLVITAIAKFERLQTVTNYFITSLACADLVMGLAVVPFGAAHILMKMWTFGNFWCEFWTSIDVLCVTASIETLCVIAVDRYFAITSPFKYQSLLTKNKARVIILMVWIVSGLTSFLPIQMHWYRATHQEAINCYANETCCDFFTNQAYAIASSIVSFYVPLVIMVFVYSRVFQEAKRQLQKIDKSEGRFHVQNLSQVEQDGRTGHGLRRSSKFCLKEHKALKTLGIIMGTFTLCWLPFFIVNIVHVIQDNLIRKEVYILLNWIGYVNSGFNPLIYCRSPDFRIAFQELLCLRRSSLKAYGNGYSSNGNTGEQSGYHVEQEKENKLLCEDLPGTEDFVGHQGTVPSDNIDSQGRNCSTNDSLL
Summary of the method: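 Cells (CHO, stable ADRB2 overexpression) incubated 18-20hr at 37C; compounds added from DMSO; agonist mix (1nM isoproterenol, 100uM IBMX, 25uM Ro-20-1724) added; 0.5hr RT; d2-cAMP and anti-cAMP-cryptate added; 1hr RT; 665/615 nm read.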

[18] = target: D(2) dopamine receptor (Homo sapiens) (UniProt P14416); assay: Dopamine D2 receptor (DRD2) small molecule agonists, cell-based qHTS assay (AID 1963594); also: nearly all actives have a fitted effect of over 35% in size
D(2) dopamine receptor (Homo sapiens), sequence (P14416 whole entry, looked up): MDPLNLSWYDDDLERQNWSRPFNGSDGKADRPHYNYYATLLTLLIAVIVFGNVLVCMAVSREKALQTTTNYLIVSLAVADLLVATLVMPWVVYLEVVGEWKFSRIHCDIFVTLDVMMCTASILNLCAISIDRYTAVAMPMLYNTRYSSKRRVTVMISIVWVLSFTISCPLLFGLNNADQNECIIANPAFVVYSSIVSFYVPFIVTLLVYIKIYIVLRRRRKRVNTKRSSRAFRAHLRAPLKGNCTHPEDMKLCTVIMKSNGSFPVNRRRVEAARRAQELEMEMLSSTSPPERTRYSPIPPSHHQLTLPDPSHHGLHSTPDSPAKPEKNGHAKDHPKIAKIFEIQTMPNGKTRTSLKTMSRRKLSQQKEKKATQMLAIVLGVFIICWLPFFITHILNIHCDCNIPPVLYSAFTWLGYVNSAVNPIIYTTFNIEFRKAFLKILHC
Summary of the method: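 HEK293 cells stably expressing human DRD2, pre-treated with PDE inhibitor Ro20-1724 (0.1 mM final) and compound 10 min at room temperature, then stimulated with NKH477 (200nM […]) for 30 min. cAMP read by HTRF (665/620 nm).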

[19] = target: 5-hydroxytryptamine receptor 2A (Homo sapiens) (UniProt P28223); assay: 5-hydroxytryptamine receptor 2A (HTR2A) small molecule agonists, cell-based qHTS assay (AID 1963587); also: nearly all actives have a fitted effect of over 30% in size
Summary of the method: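 CHO cells stably expressing human HTR2A, plated 18 h, loaded with calcium dye 1 h at 37 C. Agonist mode: compounds added and intracellular calcium fluorescence recorded kinetically for 2 min at 1 sec intervals.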

[20] = target: D(2) dopamine receptor (Homo sapiens) (UniProt P14416); assay: Dopamine D2 receptor (DRD2) small molecule antagonists, cell-based qHTS assay (AID 1963595; active = well fitted inhibition curve with a large enough effect in the signal ratio in the repeat runs, with a control signal flat; the % refers to the signal ratio)
Summary of the method: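 DRD2-HEK293; 0.1 mM Ro20-1724; cpd 10 min RT; NKH477 200 nM + quinpirole 12 nM, 30 min RT; HTRF cAMP (cAMP-d2/anti-cAMP cryptate), 665/620 nm ratio after 1 h.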
% is scaled to controls: 0 for no effect and ±100 for the full control effect.

CCOC(=O)C(C)O (stereo not drawn)
inactive: Potency [1] | Potency [2] | Potency [3] | outcome [4] | outcome [5] | Potency [6] | Potency [7] | Potency [8] | Potency [9] | Potency [10] | Potency [11] | Potency [12] | Potency [13] | Potency [14] | Potency [15] | Potency [16] | Potency [17] | Potency [18]

O=C(O)c1cccc(Cl)n1
active: Potency [2] 68.6 µM | Potency [8] 40.8 µM
inactive: Potency [1] | Potency [3] | outcome [4] | outcome [5] | Potency [6] | Potency [7] | Potency [9] | Potency [10] | Potency [11] | Potency [12] | Potency [19] | Potency [14] | Potency [16] | Potency [17] | Potency [18] | Potency [20]

CCCCOC(=O)[C@@H](C)Oc1ccc(Oc2ccc(C(F)(F)F)cn2)cc1
inactive: Potency [1] | Potency [2] | Potency [3] | outcome [4] | outcome [5] | Potency [6] | Potency [7] | Potency [8] | Potency [9] | Potency [10] | Potency [11] | Potency [12] | Potency [19] | Potency [14] | Potency [16] | Potency [17] | Potency [18] | Potency [20]

C[C@H](CN1CCCC1)C(=O)c1ccc(C(F)(F)F)cc1
inactive: Potency [1] | Potency [2] | Potency [3] | outcome [4] | outcome [5] | Potency [6] | Potency [7] | Potency [8] | Potency [9] | Potency [10] | Potency [11] | Potency [12] | Potency [19] | Potency [15] | Potency [17] | Potency [18] | Potency [20]

CCOC(=O)C1=NOC(c2ccccc2)(c2ccccc2)C1
inactive: Potency [1] | Potency [2] | Potency [3] | outcome [4] | outcome [5] | Potency [6] | Potency [7] | Potency [8] | Potency [9] | Potency [10] | Potency [11] | Potency [12] | Potency [19] | Potency [14] | Potency [15] | Potency [18]

CCC(=O)CC(C)CC (stereo not drawn)
inactive: activity change, negative = cytotoxicity [1] 1.61% [at 0.349 µM] | activity, positive = activation [2] -3.45% [at 0.349 µM] | activity change [3] -1.45% [at 0.217 µM, hits give high values] | activation [4] -1.52% [at 0.29 µM] | activation [5] -0.478% [at 0.217 µM] | activation [6] -0.0354% [at 0.249 µM] | activation [7] -2.6% [at 0.249 µM] | activity change, negative = cytotoxicity [8] -9.86% [at 0.249 µM] | activity change, negative = cytotoxicity [9] 1.72% [at 0.249 µM] | activity change, negative = cytotoxicity [10] 22.9% [at 0.249 µM] | activation [11] 5.1% [at 0.249 µM] | activity, negative = inhibition [12] 14.6% [at 0.233 µM] | activity, negative = inhibition [13] -17.2% [at 0.232 µM] | activation [14] 0.0292% [at 0.29 µM] | activation [15] 0.0521% [at 0.349 µM] | activity change, negative = inhibition [16] 1.08% [at 0.349 µM] | activity change, negative = inhibition [17] 7.63% [at 0.349 µM] | activity change, negative = inhibition [20] 8.77% [at 0.348 µM]

CC(C)Cc1ccc(C(C)C(=O)OCc2ccccn2)cc1 (stereo not drawn)
inactive: Potency [1] | Potency [2] | Potency [3] | outcome [4] | outcome [5] | Potency [6] | Potency [7] | Potency [8] | Potency [9] | Potency [10] | Potency [11] | Potency [19] | Potency [14] | Potency [15] | Potency [17] | Potency [20]
active: Potency [12] 2.05 µM

Cc1nc(C)nc(N2C[C@@H](C)N(c3ccnc([C@@H](C)O)n3)[C@@H](C)C2)n1
inactive: Potency [1] | Potency [2] | Potency [3] | outcome [4] | outcome [5] | Potency [6] | Potency [7] | Potency [8] | Potency [9] | Potency [10] | Potency [11] | Potency [12] | Potency [19] | Potency [14] | Potency [17] | Potency [18]

Source: PubChem BioAssay (Tox21)
